In PubChem BioAssay AID1159580 (chemical genetic matrix, 2015):
Several values for one entry are separate records, joined by “and”; a condition that tells them apart may be missing. Identical values can stand only once. In all, about 5,500 compounds went through this assay and about 2,000 (36%) were called active. Roughly 18% stayed inconclusive and do not appear here. Rule as the data show it: active = normalized growth mostly below about 0.91 (no sharp cut-off); inconclusive = no clear call, values can overlap the other calls; inactive = mostly above about 0.92. Some of the results follow.

Assay: chemical genetic growth profiling, strain panel (AID 1159580);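 also: tested at 20 µM; growth read once vehicle control cultures reached saturation at 30 °C; 1 = growth at the plate median or of vehicle wells; lower values mean less growth of the strain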
Settings: S. cerevisiae deletion strains, growth OD

Measured: normalized growth

C=C(C)c1cc2cc(C(C)=O)c(O)cc2o1
inactive: locus YAL013W, strain DEP1, active compounds read low 0.948 | locus YAL021C, strain ccr4, active compounds read low 0.981 | locus YAL026C, strain drs2, active compounds read low 0.985 | locus YAL030W, strain snc1, active compounds read low 0.974 | locus YBL061C, strain skt5, active compounds read low 0.97 | locus YBR009C, strain hhf1, active compounds read low 0.927 | locus YBR021W, strain FUR4, active compounds read low 1.11 | locus YBR023C, strain chs3, active compounds read low 0.94 | locus YBR171W, strain sec66, active compounds read low 0.952 | locus YBR231C, strain swc5, active compounds read low 0.961 | locus YBR279W, strain paf1, active compounds read low 0.966 | locus YCL011C, strain gbp2, active compounds read low 0.943 | locus YCL016C, strain dcc1, active compounds read low 0.921 | locus YCL029C, strain bik1, active compounds read low 0.961 | locus YCL069W, strain vba3, active compounds read low 0.964 | locus YCR088W, strain abp1, active compounds read low 0.965 | locus YDL005C, strain med2, active compounds read low 0.991 | locus YDL035C, strain GPR1, active compounds read low 0.93 | locus YDL040C, strain nat1, active compounds read low 0.974 | locus YDL074C, strain BRE1, active compounds read low 0.924 | locus YDL101C, strain DUN1, active compounds read low 0.959 | locus YDR001C, strain nth1, active compounds read low 0.972 | locus YDR069C, strain doa4, active compounds read low 0.998 | locus YDR137W, strain rgp1, active compounds read low 0.854 | locus YDR150W, strain NUM1, active compounds read low 0.965 | locus YDR159W, strain sac3, active compounds read low 0.992 | locus YDR162C, strain NBP2, active compounds read low 0.926 | locus YDR297W, strain sur2, active compounds read low 0.991 | locus YDR318W, strain mcm21, active compounds read low 0.928 | locus YDR334W, strain swr1, active compounds read low 0.983 | locus YDR335W, strain msn5, active compounds read low 0.965 | locus YDR388W, active compounds read low 0.947 | locus YDR502C, strain sam2, active compounds read low 0.968 | locus YEL003W, strain gim4, active compounds read low 0.973 | locus YEL037C, strain rad23, active compounds read low 0.979 | locus YEL061C, strain CIN8 (second series), active compounds read low 0.958 | locus YEL061C, strain CIN8, active compounds read low 0.94 | locus YER015W, strain faa2, active compounds read low 0.958 | locus YER016W, strain bim1, active compounds read low 0.975 | locus YER111C, strain swi4, active compounds read low 0.97 | locus YER155C, strain BEM2, active compounds read low 0.967 | locus YER167W, strain BCK2, active compounds read low 0.904 | locus YFR010W, strain ubp6, active compounds read low 1 | locus YGL078C, strain dbp3, active compounds read low 0.962 | locus YGL167C, strain pmr1, active compounds read low 0.956 | locus YGL173C, strain kem1, active compounds read low 0.971 | locus YGL227W, strain vid30, active compounds read low 0.967 | locus YGL248W, strain PDE1, active compounds read low 0.967 | locus YGL253W, strain hxk2, active compounds read low 0.977 | locus YGR135W, strain pre9, active compounds read low 0.971 | locus YGR252W, strain gcn5, active compounds read low 0.916 | locus YHR013C, strain ard1, active compounds read low 0.94 | locus YHR027C, strain rpn1, active compounds read low 0.992 | locus YHR030C, strain SLT2, active compounds read low 0.954 and 0.925 | locus YHR079C, strain IRE1 (second series), active compounds read low 0.93 | locus YHR079C, strain IRE1, active compounds read low 0.909 | locus YHR129C, strain ARP1, active compounds read low 0.953 | locus YHR142W, strain chs7, active compounds read low 0.907 | locus YIL066C, strain RNR3, active compounds read low 0.919 | locus YIL073C, strain SPO22, active compounds read low 0.899 | locus YIL125W, strain kgd1, active compounds read low 0.934 | locus YIR030C, strain dcg1, active compounds read low 0.929 | locus YJL092W, strain hpr5, active compounds read low 0.973 | locus YJL095W, strain BCK1 (second series), active compounds read low 0.974 | locus YJL095W, strain BCK1, active compounds read low 0.95 and 0.932 | locus YJL115W, strain asf1, active compounds read low 0.983 | locus YJL129C, strain trk1, active compounds read low 0.926 | locus YJL134W, strain LCB3, active compounds read low 0.951 | locus YJL154C, strain vps35, active compounds read low 0.983 | locus YJL164C, strain tpk1, active compounds read low 0.932 | locus YJL166W, strain qcr8, active compounds read low 0.945 | locus YJL187C, strain SWE1 (second series), active compounds read low 0.958
active: locus YBR229C, strain ROT2, active compounds read low 0.91 | locus YDL185W, strain tfp1, active compounds read low 0.895 | locus YDL192W, strain arf1, active compounds read low 0.893 | locus YDR101C, strain arx1, active compounds read low 0.873 | locus YDR195W, strain ref2 1.2 [resistant] | locus YDR392W, strain spt3, active compounds read low 0.672 | locus YER110C, active compounds read low 0.894 | locus YER155C, strain BEM2 (second series), active compounds read low 0.615 | locus YGL086W, strain mad1, active compounds read low 0.928 | locus YGL240W, strain doc1, active compounds read low 0.829 | locus YHR094C, strain hxt1, active compounds read low 0.917 | locus YHR200W, strain rpn10, active compounds read low 0.883 | locus YJL168C, strain set2, active compounds read low 0.929
